According to the supplement of paper PMC12636033:
± gives the standard deviation of the averaged measurements. Over roughly 33,000 sequences, “E-score (rank enrichment, -0.5 to 0.5)” has its median near -0.0068; the highest 2% begin near 0.24. Shown is part of a subset that was picked to be rich in the highest values.

These sequences were tested on muMax20 (Max(13-93) K31hArg/K57hArg, M65Nle) (assay: PBM 8-mer E-score (E-score (rank enrichment, -0.5 to 0.5)); higher = stronger preferential binding).
Method: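 Protein binding microarray (universal PBM chip covering all 10-mers in fixed probe flanks) with chemically synthesized human Max(13-93) bHLH-LZ analogs (not full-length Max) bearing noncanonical residues (hArg, Tha, Aib, Nle at 65) and aromatic Cys staples. Read-out per 8-mer (and its reverse complement): E-score (rank-based enrichment, -0.5 to 0.5) and Z-score of median probe intensity.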
For AACGACCA, the “PBM 8-mer E-score” value was 0.0599 ± 0.047. With ATACTGAA the “PBM 8-mer E-score” value was 0.0687 ± 0.079. With ACCACGTA the “PBM 8-mer E-score” value was -0.0417 ± 0.022. In the case of GATGCACA, the “PBM 8-mer E-score” value is reported as -0.00748 ± 0.045. With ATACCAAG the “PBM 8-mer E-score” value was 0.0843 ± 0.073. With AACCTTCC the “PBM 8-mer E-score” value was 0.0123 ± 0.0059. In the case of AATATTTC, the “PBM 8-mer E-score” value is reported as 0.209 ± 0.035. In the case of CATAAATC, the “PBM 8-mer E-score” value is reported as 0.0804 ± 0.0035. With AGCTGTAC the “PBM 8-mer E-score” value was -0.0262 ± 0.13. CCTTCGAC was tested, and the “PBM 8-mer E-score” value was -0.147 ± 0.0063. With CCGTGCTA the “PBM 8-mer E-score” value was -0.0534 ± 0.02. With CTTTAATA the “PBM 8-mer E-score” value was 0.16 ± 0.04. In the case of CATAGGTC, the “PBM 8-mer E-score” value is reported as -0.0151 ± 0.052. With ATTGATCG the “PBM 8-mer E-score” value was 0.103 ± 0.027. For TATATAGA, the “PBM 8-mer E-score” value was 0.0968 ± 0.19. For CATGTGAC, the “PBM 8-mer E-score” value was 0.314 ± 0.075. CAATAATG was tested, and the “PBM 8-mer E-score” value was 0.117 ± 0.023. With ATAAAGAA the “PBM 8-mer E-score” value was 0.264 ± 0.018. ATACATAT was tested, and the “PBM 8-mer E-score” value was 0.254 ± 0.075. GAATGTGA was tested, and the “PBM 8-mer E-score” value was 0.0628 ± 0.06. In the case of TGGTACAA, the “PBM 8-mer E-score” value is reported as 0.253 ± 0.084. In the case of CTACTCGC, the “PBM 8-mer E-score” value is reported as -0.176 ± 0.076. In the case of GATAATTA, the “PBM 8-mer E-score” value is reported as 0.127 ± 0.021. For AACCCGGA, the “PBM 8-mer E-score” value was -0.327 ± 0.033. In the case of AATACTAC, the “PBM 8-mer E-score” value is reported as 0.197 ± 0.038. In the case of ATACCATG, the “PBM 8-mer E-score” value is reported as 0.0838 ± 0.02. AGCTTAAC was tested, and the “PBM 8-mer E-score” value was -0.126 ± 0.1. With AATGCTAA the “PBM 8-mer E-score” value was 0.12 ± 0.033. In the case of AATATTTG, the “PBM 8-mer E-score” value is reported as 0.167 ± 0.11. With AGATGGTG the “PBM 8-mer E-score” value was -0.0739 ± 0.067. In the case of ACAATAAA, the “PBM 8-mer E-score” value is reported as 0.275 ± 0.025. In the case of GTAACAAA, the “PBM 8-mer E-score” value is reported as 0.197 ± 0.067. CAGTGTGA was tested, and the “PBM 8-mer E-score” value was 0.2398 ± 0.0018. In the case of GTACATAA, the “PBM 8-mer E-score” value is reported as 0.175 ± 0.0024. For GGATAGCC, the “PBM 8-mer E-score” value was -0.138 ± 0.11. CATGGTCC was tested, and the “PBM 8-mer E-score” value was -0.136 ± 0.14. For CACATACA, the “PBM 8-mer E-score” value was 0.112 ± 0.072. For ATGACACA, the “PBM 8-mer E-score” value was 0.156 ± 0.0051. In the case of CAAAACCC, the “PBM 8-mer E-score” value is reported as 0.145 ± 0.0083. In the case of ATGCCCAG, the “PBM 8-mer E-score” value is reported as -0.219 ± 0.063. GCAGATGA was tested, and the “PBM 8-mer E-score” value was 0.0628 ± 0.064. With CACCCCAA the “PBM 8-mer E-score” value was 0.206 ± 0.015. For AATATATC, the “PBM 8-mer E-score” value was 0.0912 ± 0.07. With ACAATACC the “PBM 8-mer E-score” value was 0.237 ± 0.02. With ACACGCGG the “PBM 8-mer E-score” value was 0.246 ± 0.046. For TGAGAACA, the “PBM 8-mer E-score” value was 0.115 ± 0.095. In the case of AAATATTA, the “PBM 8-mer E-score” value is reported as 0.27 ± 0.028. In the case of AACTTCTT, the “PBM 8-mer E-score” value is reported as 0.155 ± 0.031. For AACTCCTT, the “PBM 8-mer E-score” value was 0.132 ± 0.07. In the case of CGAATATA, the “PBM 8-mer E-score” value is reported as 0.237 ± 0.065. ATCACATA was tested, and the “PBM 8-mer E-score” value was 0.168 ± 0.048. With CCGCGACA the “PBM 8-mer E-score” value was -0.0992 ± 0.1. For AGGGGGCA, the “PBM 8-mer E-score” value was -0.0171 ± 0.019. In the case of AATATGGT, the “PBM 8-mer E-score” value is reported as 0.095 ± 0.017. ACGTGATG was tested, and the “PBM 8-mer E-score” value was 0.294 ± 0.05. For TGGGAAAA, the “PBM 8-mer E-score” value was 0.0021 ± 0.034. For ACGTGGCG, the “PBM 8-mer E-score” value was 0.165 ± 0.085. In the case of CGATATTC, the “PBM 8-mer E-score” value is reported as -0.032 ± 0.1. With GACATATA the “PBM 8-mer E-score” value was 0.0588 ± 0.11. ATAAAGTA was tested, and the “PBM 8-mer E-score” value was 0.228 ± 0.048. With CATGCCAA the “PBM 8-mer E-score” value was 0.158 ± 0.078. In the case of CGCCATTA, the “PBM 8-mer E-score” value is reported as -0.0752 ± 0.029. For TGCATGCA, the “PBM 8-mer E-score” value was 0.0968 ± 0.12. In the case of CACTACAA, the “PBM 8-mer E-score” value is reported as 0.152 ± 0.021. ATCTGGTA was tested, and the “PBM 8-mer E-score” value was -0.00159 ± 0.021. For ATATAGTA, the “PBM 8-mer E-score” value was 0.281 ± 0.048. With CATATTAC the “PBM 8-mer E-score” value was 0.0522 ± 0.03. With CGCGTTAG the “PBM 8-mer E-score” value was -0.0996 ± 0.017. In the case of AGCACGTG, the “PBM 8-mer E-score” value is reported as 0.436 ± 0.07. For TATGTTGA, the “PBM 8-mer E-score” value was 0.238 ± 0.044. With ACCATGTC the “PBM 8-mer E-score” value was 0.0641 ± 0.067. For ACACCGAT, the “PBM 8-mer E-score” value was -0.183 ± 0.16. CATATACA was tested, and the “PBM 8-mer E-score” value was 0.254 ± 0.031. CTGTAAAG was tested, and the “PBM 8-mer E-score” value was -0.0854 ± 0.0043. ACGTGCAT was tested, and the “PBM 8-mer E-score” value was 0.33 ± 0.053. In the case of ATATTAAT, the “PBM 8-mer E-score” value is reported as 0.238 ± 0.075. For AAATACAG, the “PBM 8-mer E-score” value was 0.209 ± 0.07. In the case of ACGACACA, the “PBM 8-mer E-score” value is reported as -0.0466 ± 0.022. ACGCGTGA was tested, and the “PBM 8-mer E-score” value was 0.148 ± 0.14. With ACTAGAGG the “PBM 8-mer E-score” value was 0.113 ± 0.047. For AATATTCA, the “PBM 8-mer E-score” value was 0.259 ± 0.0058. In the case of AACGGCCT, the “PBM 8-mer E-score” value is reported as 0.269 ± 0.11. AGCACGTA was tested, and the “PBM 8-mer E-score” value was 0.0788 ± 0.0046. With ACTGCATG the “PBM 8-mer E-score” value was -0.0337 ± 0.13. With AGTATTCG the “PBM 8-mer E-score” value was 0.0983 ± 0.088. ACCATGTA was tested, and the “PBM 8-mer E-score” value was 0.0719 ± 0.046. For CATGCACG, the “PBM 8-mer E-score” value was 0.183 ± 0.026. With ATCCCCGG the “PBM 8-mer E-score” value was -0.16 ± 0.024. With ATGTTTAC the “PBM 8-mer E-score” value was 0.245 ± 0.073. In the case of ACATCACC, the “PBM 8-mer E-score” value is reported as -0.0768 ± 0.063. ATGGCATG was tested, and the “PBM 8-mer E-score” value was 0.0857 ± 0.18. In the case of AGCCGGTC, the “PBM 8-mer E-score” value is reported as -0.295 ± 0.086. ATCTCAAT was tested, and the “PBM 8-mer E-score” value was 0.0437 ± 0.22. GCATGTGA was tested, and the “PBM 8-mer E-score” value was 0.236 ± 0.11. GTTTTATA was tested, and the “PBM 8-mer E-score” value was 0.261 ± 0.059. ATCAATTA was tested, and the “PBM 8-mer E-score” value was 0.229 ± 0.068. For AACCTTAT, the “PBM 8-mer E-score” value was 0.0715 ± 0.044.
